Compounds with a hit are over-represented: about 19% of the library has one in this group of screens.
TDP1 cell CPT: DT40-hTDP1 cell growth loss with CPT; chicken DT40 Tdp1-/-;hTDP1 cells + 20 nM CPT, ATP luminescence, 48 h; Potency, µM (titrated, usually from 46.2 µM), usual class: inhibitors; hit rate 12% among 420,000; AID 686979; further: nearly all actives have a fitted effect of over 55% in size
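Chicken DT40 Tdp1-/- cells complemented with human TDP1, 400 cells/well, exposed to compounds plus 20 nM camptothecin for at least 48 h at 37 C; viability read as ATP content by CellTiter-Glo luminescence.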
HT1080 IDH1KD tx: HT-1080 IDH1 knockdown cell toxicity (counter line). HT-1080 IDH1 knockdown viability, ATP luminescence, 48 h. Potency, µM (doses to about 46.1 µM), hits mostly cytotoxic. hit rate 2% among 360,000. AID 686971
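IDH1KD HT-1080 cells, 750/well, RPMI + 5% FBS; compound pinned after 2 h settling; 48 h, 37 °C; CellTiter-Glo luminescence; % activity normalised to DMSO and no-cell wells; curves fitted, classed by r2 and efficacy.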
HT1080NT lethal: kills 2HG-producing HT-1080-NT fibrosarcoma cells; HT-1080-NT fibrosarcoma viability, CellTiter-Glo ATP luminescence, 48 h; Potency, µM (titrated, usually from 46.1 µM), actives largely listed as cytotoxic; hit rate 1.6% among 360,000;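 further: NT is the 2HG producing partner of a matched IDH1 knockdown line; nearly all actives have a fitted effect of over 55% in size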
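Viability of the 2HG-overproducing fibrosarcoma line after 48 hours of compound exposure at 37 degrees C was determined by luminescence with CellTiter-Glo, and concentration-effect curves were then fitted and categorized.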
KB-V1 MDR tox: KB-V1 MDR subline cytotoxicity. hit rate 3.4% among 400,000. KB-V1 MDR cells viability, CellTiter-Glo, 72 h. AID 1347076. Potency, µM (doses to about 46.1 µM), hits mostly cytotoxic; further: nearly all actives have a fitted effect of over 60% in size
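Potencies derive from concentration-effect curves fitted to normalized luminescence (CellTiter-Glo) of KB-V1 cells treated for 72 h at 37 degrees C in phenol-red-free DMEM containing 10% FBS.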
KB-3-1 tox: kills parental KB-3-1 adenocarcinoma cells; AID 1347075; hit rate 1.4% among 400,000; KB-3-1 viability, CellTiter-Glo ATP luminescence, 72 h; Potency, µM (series often up to 46.1 µM), actives largely listed as cytotoxic; further: nearly all actives have a fitted effect of over 60% in size
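Parental KB-3-1 viability, qHTS format: 72 h compound exposure, 37 °C; CellTiter-Glo; media-only wells and DMSO plates as controls; concentration-effect fits on corrected data.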
TDP1 cell noCPT: qHTS for Inhibitors of human tyrosyl-DNA phosphodiesterase 1 (TDP1): qHTS in cells in absence of CPT | DT40 Tdp1-/- hTDP1 cells, no CPT, ATP luminescence, 48 h | Potency, µM (highest dose often 46.2 µM), hits mostly inhibitors | hit rate 15% among 420,000 | AID 686978, 2013; further: nearly all actives have a fitted effect of over 55% in size
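Chicken DT40 Tdp1-/- cells stably complemented with human TDP1 were seeded at 400 cells/well with DMSO in place of 20 nM camptothecin. After compound pinning, cells grew at least 48 hr at 37 °C; viability read by CellTiter-Glo luminescence.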
Hits are given with their value; 0 = inactive; ? = inconclusive; - = no result shown; [ ] = remark or other dose. The call rests on the fitted dose curve; in most records, active means well fitted curve in the direction sought with a large enough effect; inconclusive means small, poorly fitted or top-dose-only effect, or another doubt; inactive means no such curve, though single readings can be large; an effect the other way counts as inactive or inconclusive.

SMILES	TDP1 cell CPT	HT1080 IDH1KD tx	HT1080NT lethal	KB-V1 MDR tox	KB-3-1 tox	TDP1 cell noCPT
CC1CCCN(S(=O)(=O)c2ccc(C(=O)Nc3nnc(-c4ccccc4Cl)o3)cc2)C1 (configuration not stated)	2.9µM	?	0	?	7.3µM	6.5µM
CCc1ncn(CCc2ccccc2OC)c1C(C)C	3.7µM	?	?	?	?	4.6µM
O=C1C2C(c3ccccc3)CC=CC2[C@H](c2ccoc2)N1Cc1ccccc1 (some centres not stated)	?	0	0	0	0	?
CCN(CC)S(=O)(=O)c1ccc(S(=O)(=O)NCC2CCCO2)cc1 (configuration not stated)	0	0	0	0	0	0
COC(=O)c1ccccc1NC(=O)c1ccc2nc(Cc3ccccc3)oc2c1	?	-	-	0	0	?
N#Cc1ccc(CN2CCC3(CCNCC3)CC2)cc1	?	-	-	-	-	18µM
Cc1ccc(NS(=O)(=O)c2cc(C(=O)N3CCc4ccccc4C3)ccc2Cl)cc1	?	0	?	16.4µM	0	?
COc1ccc(/C=N/Nc2nncn2N)cc1Br	?	?	16µM	0	0	?
Cc1ccc(C(=O)N(CC(=O)NC2CCCC2)c2cccc(F)c2)s1	0	0	0	?	0	0
Cc1nc2cc(-c3ccc(Cl)cc3)nn2c(C)c1CCC(=O)NCc1ccco1	?	0	0	0	?	?
CCCc1nnc(NC(=O)Nc2ccccc2OC)s1	0	0	0	18.4µM	0	0
CN(C)c1ccc(N=Nc2ccccc2C(=O)OCC(=O)Nc2ccccc2C(F)(F)F)cc1	?	0	0	0	0	23µM
CN(C)S(=O)(=O)c1ccc(N2CCOCC2)nc1	0	0	0	0	0	0
COc1ccc(S(=O)(=O)NCc2ccccn2)cc1Cl	0	0	0	0	0	0
CCc1cc(C(=O)Nc2cc(Cl)ccc2N2CCN(C)CC2)sc1C	?	0	0	0	0	23µM
C[C@@H]1CCCCO[C@@H](CN(C)Cc2ccc3c(c2)OCO3)[C@@H](C)CN([C@H](C)CO)C(=O)c2cc(N(C)C)ccc2O1	0	0	0	0	0	0
CC(C)N(C(=O)[C@H]1C[C@H](CC(=O)NCCc2ccccn2)C(=O)N2CCc3c([nH]c4cc(-c5ccco5)ccc34)[C@]12C)C(C)C	?	0	0	0	0	?
CC(C)(C)OC(=O)N(CCc1ccccc1)Cc1cccc(OCc2cccc(NC(=O)C3CCCC3)c2)c1	?	0	0	0	0	?
Cc1nc2ccccc2c2oc(C(=O)NCCN3CCCCC3C)cc12 (configuration not stated)	?	0	0	0	?	16µM
COc1ccc(-c2cn3nc(N4CCCC(C(=O)Nc5ccc(C)c(C)c5)C4)sc3n2)cc1 (configuration not stated)	?	-	-	0	0	12µM
Cc1nnc(SCC(=O)NC2(C#N)CCCCC2)n1N	0	0	0	0	0	0
CC(C)Cc1nnc(NC(=O)CSc2nc(O)c(-c3ccccc3)c(=O)[nH]2)s1	0	0	0	0	0	0
CCn1nnc(-c2ccc(N)cc2)n1	0	0	0	0	0	0
Cc1ccc(C)c(N2CCN(C(=O)NCc3noc4ccccc34)CC2)c1	?	-	-	0	0	?
O=C1CN(C(=O)COC(=O)[C@@H]2CCCN2S(=O)(=O)c2ccc(Cl)cc2)c2ccccc2N1	0	0	0	0	0	0
Cn1c(=O)c2c(-c3ccccc3)n(-c3cccc(Br)c3)cc2n(C)c1=O	9.2µM	0	0	0	0	8.2µM
Cc1cccc(OCC(=O)Nc2ccc(S(=O)(=O)N3CCCC3)cc2)c1	?	0	0	0	0	?
CC(=O)C(C(c1ccccc1)c1c[nH]c2ccccc12)[N+](=O)[O-] (configuration not stated)	6.5µM	23µM	?	?	7.3µM	5.8µM
